Shown are actives, neighbours in structure and some others; about 3% of the full set was active somewhere.
SENP8 block-1: SENP8 (human) protease inhibition; recombinant SENP8, Nedd8 substrate fluorescence; hit rate 0.64% among 360,000; inhibition, % at 20 µM; Q96LD8; in the data active means inhibition mostly above about 40%, no sharp cut-off; inactive means mostly below about 27%
Target sequence (Q96LD8 whole entry, looked up): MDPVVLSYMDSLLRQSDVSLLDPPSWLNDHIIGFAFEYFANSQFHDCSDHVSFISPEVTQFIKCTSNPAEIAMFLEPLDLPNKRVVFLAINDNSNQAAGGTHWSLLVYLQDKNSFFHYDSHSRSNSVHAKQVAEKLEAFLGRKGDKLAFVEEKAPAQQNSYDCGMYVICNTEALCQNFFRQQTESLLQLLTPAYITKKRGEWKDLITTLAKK
SENP7 inh: blocks the human protease SENP7; recombinant SENP7, Z-RLRGG-aminoluciferin luminescence, 40 min; hit rate 1.5% among 330,000; inhibition, % at 5 µM; Q9BQF6;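 active means inhibition above about 50% at the single test dose, limit read from the data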;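 further: plate controls were DMSO with enzyme for no effect and no enzyme buffer wells for full effect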
SENP8 block-2: SENP8 protease inhibition | Q96LD8 | purified SENP8, Z-RLRGG-aminoluciferin cleavage, luminescence | inhibition, % at 10 µM | hit rate 1.2% among 330,000 | AID 2540; in the data active means inhibition above about 50%
SENP6 inh: inhibitors of human SENP6 protease. inhibition, % at 10 µM. hit rate 1.8% among 330,000. Recombinant SENP6 catalytic domain, aminoluciferin luminescence. Q9GZR1;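 active means inhibition above about 50% at the single tested dose, limit read from the data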;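 further: plate controls were DMSO wells with enzyme for no effect and DMSO wells lacking enzyme for full effect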
Target sequence (Q9GZR1 628-1112 limits assumed): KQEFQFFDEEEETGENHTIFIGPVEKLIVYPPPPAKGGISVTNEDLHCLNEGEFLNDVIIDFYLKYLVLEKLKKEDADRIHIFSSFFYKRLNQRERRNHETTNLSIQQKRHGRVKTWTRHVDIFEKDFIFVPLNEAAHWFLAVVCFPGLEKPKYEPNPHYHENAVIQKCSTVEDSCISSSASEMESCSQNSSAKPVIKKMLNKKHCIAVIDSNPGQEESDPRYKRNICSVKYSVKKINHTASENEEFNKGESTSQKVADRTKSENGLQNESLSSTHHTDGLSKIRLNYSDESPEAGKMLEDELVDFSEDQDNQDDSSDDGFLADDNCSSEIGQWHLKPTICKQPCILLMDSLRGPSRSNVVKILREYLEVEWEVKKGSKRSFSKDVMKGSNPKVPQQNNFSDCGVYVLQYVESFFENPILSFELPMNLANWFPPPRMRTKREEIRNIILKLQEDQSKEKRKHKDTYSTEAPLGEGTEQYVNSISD
PPC-1+TRAIL kill: compounds killing PPC-1 cancer cells with TRAIL present (potentiator screen, no TRAIL-free arm). PPC-1 cells + TRAIL, ATPLite viability luminescence. cell killing (% activity), % at 4 µM or 5 µM. hit rate 0.41% among 220,000. AID 1443;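 active means cell killing above 50% in the first pass at 4 µM, then a duplicate retest at 5 µM averaging 50% or more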;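 further: plate controls were cells with TRAIL plus DMSO for no effect and medium-only wells lacking cells for full effect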
C8 TRAIL sens: caspase-8 TRAIL sensitization; NB7+C8 cells + TRAIL, ATPlite viability luminescence; inhibition (viability loss, TRAIL sensitization), % at 10 µM; hit rate 1% among 360,000;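 active means compounds causing at least 50% loss of cell viability in the single-dose screen, relative to plate controls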
The depositor's hits bear a star; i = inactive; · = not tested or not shown.

SMILES | SENP8 block-1 | SENP7 inh | SENP8 block-2 | SENP6 inh | PPC-1+TRAIL kill | C8 TRAIL sens
CN(C)S(=O)(=O)c1ccc(-c2csc(N/N=C/c3ccco3)n2)cc1 | -30.0 | 5.8 | 0.7 | -9.3 | 12.4 | 71.8*
Nc1ccc(S(=O)(=O)Nc2nc3ccccc3o2)cc1 | 4.7 | -19.1 | -18.5 | -7.9 | · | 1.0
Cc1ccc(C2=NN(C(=O)CCl)C(c3cccs3)C2)o1 (centres undefined) | -1.7 | -1.2 | -3.6 | -10.3 | -6.7 | 95.3*
O=C(Nc1nc(=O)c2ccccc2s1)c1ccc(F)cc1 | 3.8 | 36.7 | 19.7 | -8.8 | 18.2 | 54.8*
O=C(N/N=C/c1cccc(NC(=O)c2ccc(Cl)cc2)c1)c1ccc(O)cc1 | 7.7 | 6.4 | -10.5 | -19.8 | 30.3 | 61.2*
COc1ccc2c(c1OC)C(=O)OC2Nc1nc(-c2cc3cc(Br)ccc3oc2=O)cs1 (centres undefined) | -382.3 | 90.9* | 90.9* | 94.6* | 8.3 | -16.1
CO/N=C/C(=N\Nc1ccc(C)cc1)C(=O)c1ccc(OC)cc1 | 51.2* | -5.7 | -0.6 | -2.6 | 6.2 | 4.7
CC1(C(=O)NCc2cccs2)Cc2c(-c3ccc4c(c3)OCO4)ccnc2O1 (centres undefined) | -59.5 | · | · | · | · | 9.6
c1ccc(-c2nn3c(C4CCCCC4)nnc3s2)nc1 | 4.4 | -4.8 | -1.0 | -13.9 | -7.2 | 0.3
COc1ccc(-c2cc(C(F)(F)F)n3nc(C(N)=O)cc3n2)cc1 | i | · | · | · | · | 8.1
Cc1ccc2nc(-c3ccc(NC(=O)CCS(=O)(=O)c4ccccc4)cc3)sc2c1 | -411.9 | 21.1 | -1.0 | -9.3 | 45.4 | 88.0*
CC(C)NC(=O)C1(C)CSCC(=O)N1C1CC1 (centres undefined) | 13.7 | · | · | · | · | 15.0
CCCCCCCCCCCCC/C=C/[C@@H](O)[C@@H](N)CO | 13.8 | 0.1 | -10.8 | -25.6 | · | 71.2*
Cc1cccc(Cl)c1OCCCn1ccnc1 | 13.9 | 0.3 | 4.1 | -9.0 | · | 1.1
CCn1cc(/C=C/C(=O)c2ccc(O)cc2)c(C)n1 | -32.9 | 0.5 | -14.1 | -0.3 | 37.0 | 63.7*
COc1ccc(-n2c3c(cc(C(=O)NCC(=O)c4ccccc4)c2=O)C(=O)CC(C)(C)C3)cc1 | -219.8 | -12.4 | -2.3 | 3.1 | · | -22.9
COc1ccc(CNc2nc3ccccc3n2C)c(OC)c1 | 5.2 | 61.0* | 60.5* | 40.3 | -4.1 | 11.2
COc1ccccc1CNC(=O)CSc1nnc2c(n1)[nH]c1ccc(F)cc12 | -7.1 | 6.5 | -6.1 | 1.9 | · | -2.9
N#Cc1ccc(S(=O)(=O)N2CCCCC2c2cc(C(=O)NCc3ccccc3)no2)cc1 (centres undefined) | 7.0 | · | · | · | · | 5.8
Cc1cccn2c(NC(=O)c3ccccc3F)c(-c3ccccc3)nc12 | 3.3 | -0.3 | 4.9 | -8.8 | · | -11.5
CCN(CC)c1ccc(C(=C2C=CC(=[N+](CC)CC)C=C2)c2ccc(N(CC)CC)cc2)cc1 | 24.9 | · | · | · | · | 88.1*
CCCOC(=O)/C(=C\c1ccc([N+](=O)[O-])o1)NC(=O)c1ccccc1 | 35.4 | -10.9 | -15.3 | -20.7 | 11.9 | 2.9
O=C1CNC(=S)N1CCCc1ccccc1 | 4.7 | 10.3 | -7.0 | 0.2 | · | -1.3
C/C(=N\NC(=O)c1ccc(Cl)cc1)c1ccccn1 | 18.3 | 17.5 | 16.2 | 22.4 | · | 51.1*
CC(=O)c1ccccc1OCC(O)CN1CCN(CCN2C(=O)c3cccc4cccc(c34)C2=O)CC1 (centres undefined) | -28.7 | -6.3 | -3.1 | 2.8 | 26.9 | 60.1*
SMILES | SENP8 block-1 | SENP7 inh | SENP8 block-2 | SENP6 inh | PPC-1+TRAIL kill | C8 TRAIL sens
COCCn1c(/C=C/c2ccccc2)nc2ccccc21 | -480.2 | 64.8* | 36.7 | -7.0 | 42.0 | 41.3
COC(=O)c1c(-c2ccc(F)cc2)csc1NC(=O)c1ccco1 | -495.8 | -3.9 | -11.1 | -2.6 | 22.5 | 7.8
CCCCC(=O)OCC(=O)C1(O)Cc2c(O)c3c(c(O)c2C(OC2CC(NC(=O)C(F)(F)F)C(O)C(C)O2)C1)C(=O)c1c(OC)cccc1C3=O (centres undefined) | 45.3* | · | · | · | · | 17.2
COc1ccc(-c2nc(-c3ccc(NC(=O)c4ccncc4)cc3)no2)cc1OC | 16.4 | 1.4 | 5.2 | 5.0 | 7.2 | 65.9*
Cc1nn(C(C)C)c(C)c1CN1CCN(Cc2ccsc2)C(CCO)C1 (centres undefined) | 10.5 | 4.6 | 1.6 | 1.4 | 7.0 | -6.9
Cc1ccccc1-c1nnc(-c2cccs2)o1 | -144.6 | 55.1* | 54.9* | 81.6* | 9.7 | 7.7
O=C(CCN1C(=O)c2ccccc2C1=O)Nc1ccc(-c2nc3ccccc3s2)cc1 | -435.5 | -11.5 | -1.2 | -9.4 | 1.2 | 68.7*
CC(=O)N/C(=C\c1ccccc1)C(=O)OCC(=O)N(C)C1CCCCC1 | 25.6 | 5.1 | -0.3 | 0.5 | -9.8 | 2.0
N#Cc1c(/N=C/c2ccco2)sc2c1CCC2 | -18.2 | -5.2 | 18.9 | -6.2 | 6.6 | -2.7
O=C(Nc1ccc(C(=O)N2CCOCC2)cc1)c1cccs1 | 12.6 | -4.1 | -13.1 | 4.2 | 13.2 | -11.5
C/C(=N\NC(=O)c1ccccc1F)c1cccc(NC(=O)c2ccc(C)cc2)c1 | 11.6 | 2.5 | 0.5 | -4.6 | · | 59.3*
Cc1cc(N/N=C\c2ccccc2)nc(-c2ccccc2O)n1 | -26.8 | -4.2 | -11.0 | -12.7 | 34.4 | 56.5*
COc1cc(/C=N/NC(=Nc2ccc(C)cc2)c2nc3ccccc3s2)ccc1O | -310.1 | 5.5 | 9.8 | 8.9 | -2.3 | 51.9*
O=[N+]([O-])c1cc(C=Nc2cccc3c(O)cccc23)ccc1Cl | · | 25.1 | 59.6* | 84.3* | · | ·
CCCCCc1ccc(OCCCC[n+]2ccccc2)c(CCCCC)c1 | 16.9 | 4.7 | -3.9 | -11.9 | 23.8 | 79.1*
Cc1cccc(OCc2nnc(SCC(=O)O)n2-c2ccccc2)c1 | 15.8 | -14.0 | -6.6 | -0.2 | · | -9.6
CCOP(=O)(C1=C(O)C(=O)C(C(C)(C)C)=CC1=O)c1ccccc1 (centres undefined) | 86.9* | · | · | · | 12.0 | -18.9
Cc1nn2c(-c3ccc(F)cc3)ccnc2c1Br | -4.8 | 7.2 | 7.2 | -1.6 | · | -1.8
Cc1ccc(S(=O)(=O)/N=C2\C=C(NS(=O)(=O)c3ccccc3)C(=O)c3ccccc32)cc1 | 73.7* | · | · | · | · | -17.2
Cc1ccc(Cl)cc1N1CCN(C(=O)c2cc3c(=O)[nH]c4ccccc4c3n2C)CC1 | -7.1 | -3.4 | -8.7 | -6.0 | 50.5* | 47.8
CCc1nc2ccc(C(=O)NC(C)(C)C)cn2c1N(CC)Cc1cccc(Br)c1 | 15.0 | · | · | · | · | 2.3
CC1Cc2ccccc2N1C(=O)CN1C(=O)NC2(CCCCC2)C1=O (centres undefined) | 2.4 | -1.0 | -13.2 | -35.6 | · | 1.4
CCOC(=O)c1[nH]c2ccc(Cl)cc2c1NC(=O)/C=C/c1ccc2c(c1)OCO2 | -48.1 | 0.1 | 4.3 | 8.0 | 25.9 | 24.1
CCOC(=O)C1CCN(CC(C)(C)NS(=O)(=O)c2ccc(Cl)cc2)CC1 | 9.8 | -6.1 | 6.3 | -1.5 | · | 1.8
CC(=O)c1sc(C(=O)O)c(-c2ccco2)c1-c1ccco1 | 5.8 | -2.0 | -4.2 | -23.0 | 10.5 | -4.6

Source: PubChem
